Sampled rows, rich in hits. Any-hit rate of the full collection: about 8.1%.
Epigenetic reg: derepresses silenced GFP reporter in murine cells | murine LDR cells, GFP reporter derepression, 30 h | Potency, µM (doses to about 53.9 µM), for inactives: top-dose GFP activation, actives largely listed as activators | actives 0.2% (n = 280,000); also: % of control where 0% means no effect; nearly all actives have a fitted effect of over 60% in size
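Derepression of a silenced CMV-GFP reporter in murine LDR cells is scored by enumerating GFP-positive cells with a laser-scanning microplate cytometer after 30 hours of treatment at 37 C.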
ClpP mod: qHTS Assay for Activators of ClpP; Potency, µM (doses to about 57.5 µM), without a hit: at the top dose activity change, negative = active; actives 1.9% (n = 340,000); purified B. subtilis ClpP, FRET peptide cleavage, 20 min; AID 651965, 2013; active = well fitted falling curve with a large enough effect; inconclusive = small, poorly fitted or top-dose-only effect; inactive = no such curve, though single readings can be large or run the other way; also: the source files actives as falling curves though it sought activators and does not explain the sign; nearly all actives have a fitted effect of over 65% in size
Target sequence (P80244 whole entry, looked up): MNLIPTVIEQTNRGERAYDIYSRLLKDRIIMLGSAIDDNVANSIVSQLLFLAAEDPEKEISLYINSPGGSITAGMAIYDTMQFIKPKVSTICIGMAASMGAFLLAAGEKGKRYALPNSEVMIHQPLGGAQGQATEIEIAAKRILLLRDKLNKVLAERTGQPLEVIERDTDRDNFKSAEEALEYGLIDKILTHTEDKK
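Purified B. subtilis ClpP, 10 microg/mL final in Tris/HCl pH8 with KCl, BSA, glycerol and Tween-20, cleaved an Abz/nitrotyrosine-quenched decapeptide. Fluorescence (ex 320, em 430) was read at 0 and 20 min at room temperature. Delta was normalized to 5.8 microM ADEP and DMSO/no-enzyme controls.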
RORgamma inh: inhibitors of mouse ROR gamma transcriptional activity; P51450; Drosophila S2 Gal4-RORgamma UAS-luciferase reporter, 20 h; Potency, µM (top dose mostly 53.6 µM), for the others: at the highest dose activity change, negative = inhibition, hits mostly inhibitors; actives 5.4% (n = 310,000); also: % is scaled to controls: 0 for no effect and ±100 for the full control effect; nearly all actives have a fitted effect of over 60% in size
Target sequence (P51450 whole entry, looked up, the tested form may be a part): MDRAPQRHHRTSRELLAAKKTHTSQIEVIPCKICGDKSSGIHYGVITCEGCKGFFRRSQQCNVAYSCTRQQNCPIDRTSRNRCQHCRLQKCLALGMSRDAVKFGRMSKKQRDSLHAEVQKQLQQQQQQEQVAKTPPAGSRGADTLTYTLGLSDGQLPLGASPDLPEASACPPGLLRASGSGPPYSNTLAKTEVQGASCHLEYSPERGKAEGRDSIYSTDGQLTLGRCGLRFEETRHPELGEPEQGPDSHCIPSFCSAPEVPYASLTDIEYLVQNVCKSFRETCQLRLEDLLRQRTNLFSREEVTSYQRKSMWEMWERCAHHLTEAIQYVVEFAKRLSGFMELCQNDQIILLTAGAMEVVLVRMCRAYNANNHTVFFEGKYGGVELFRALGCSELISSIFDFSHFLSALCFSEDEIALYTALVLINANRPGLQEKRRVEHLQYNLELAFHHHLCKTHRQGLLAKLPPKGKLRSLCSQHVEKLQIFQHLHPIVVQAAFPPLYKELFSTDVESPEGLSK
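Drosophila S2 cells stably expressing Gal4-DBD/mouse RORγ fusion under metallothionein promoter plus UAS-luciferase; compound 1 h, then 700 uM CuSO4 induction for 20 h at ambient temperature; inhibition read as reduced luminescence.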
Sfp inh: inhibitors of Bacillus subtilis Sfp phosphopantetheinyl transferase; actives 3.5% (n = 310,000); Q9F4F7; Potency, µM, for inactives: largest response in the series, negative = inhibition, usual class: inhibitors; Biochemical Sfp PPTase activity, qHTS;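 also: the enzyme is Sfp with the accession as filed and its product quenches rhodamine fluorescence; 0% = enzyme reaction without inhibitor and -100% = no enzyme wells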
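With Hepes-Na pH 7.6 buffer containing 10 mM MgCl2, Sfp (15 nM) modified BHQ-2-YbbR (12.5 uM) using rhodamine-CoA (5 uM). Two reads 30 minutes apart at 525/598 nm yielded each well's rate.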
Gal4-VP16 FLuc: counter-screen for ROR gamma inhibitors: Gal4-VP16 reporter; Drosophila S2 Gal4-VP16 UAS-luciferase, luminescence, 20 h; Potency, µM (titrated, usually from 53.6 µM), for inactives: top-dose activity, negative = inhibition, actives largely listed as inhibitors; actives 3.5% (n = 310,000);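 also: Gal4-VP16 expression switched on by copper sulfate through the metallothionein promoter; % is scaled to controls: 0 for no effect and ±100 for the full control effect; nearly all actives have a fitted effect of over 50% in size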
PINK1 expr mod: PINK1 expression modulation | actives 0.2% (n = 410,000) | AID 624263 | Potency, µM (series often up to 76.6 µM), for inactives: at the top dose activation (PINK1 increase), most hits filed as activators | PINK1 immunofluorescence, high-content cytometry, 24 h; active = well fitted activation curve with a large enough effect; inconclusive = small, poorly fitted or top-dose-only effect; cell line not stated here; also: % of control where 0% means no effect; nearly all actives have a fitted effect of over 65% in size
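Measures PINK1 amount and localization on or inside mitochondria by immunofluorescence. Stable cells get compounds at 5 concentrations for 24 hours before fixation and staining; CCCP controls included.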
* hit, by the source's call; ? = inconclusive; / = no result shown; [ ] = remark or other dose. Unless noted, calls follow the shape of the dose curve; as a rule, active = well fitted curve in the direction sought with a large enough effect; inconclusive = small, poorly fitted or top-dose-only effect, or another doubt; inactive = no such curve, though single readings can be large; an effect the other way counts as inactive or inconclusive. Potency is read from the fitted curve at half-maximal effect.

SMILES | Epigenetic reg | ClpP mod | RORgamma inh | Sfp inh | Gal4-VP16 FLuc | PINK1 expr mod
Cc1nnc(SC(C)C(=O)Nc2ncc(Cl)cc2Cl)n1Cc1ccccc1 (stereo not drawn) | -4% | 1% | ? | 2% | 28µM* | 0%
Cc1ccc(OCc2cc(=O)n3cc(C)sc3n2)c(NC(=O)c2ccco2)c1 | 4% | -2% | / | / | / | 0%
CC(=O)c1ccc(N2CCN(CC(=O)Nc3ccc(N4CCOCC4)cc3)CC2)cc1 | 0% | / | 4% | 4% | -19% | /
Cc1ccc(O)c(NC(=S)NC(=O)/C=C/c2ccccc2)c1 | / | 2% | -15% | 12% | 9% | 3%
C(=N\Nc1nncc2ccccc12)/c1ccccn1 | / | / | 1.4µM* | 10% | 3.5µM* | ?
Cc1ccn2c(NC(C)(C)C)c(-c3cccs3)nc2c1 | 1% | / | 11µM* | 8% | -17% | 1%
COc1ccc(NC(=O)N(Cc2nnc3n2CCCCC3)c2ccc(OC)c(Cl)c2)cc1 | 0% | -1% | / | / | / | ?
CCCCCn1c(=O)c(Cc2ccccc2)c(O)c2ccccc21 | -1% | 14µM* | ? | 18% | -6% | -1%[38.3 µM]
CCOC(=O)c1cnc2ccc(C)cc2c1Sc1ccc(F)cc1 | -1% | -1% | ? | ? | 28µM* | 9%
Cc1ccc(CNC(=S)Nc2ccc(OC(F)F)cc2C)cc1 | 1% | 1% | 5.6µM* | 0% | 4.5µM* | 11%
CCOC(=O)c1sc(NC(=O)CSc2n[nH]c(-c3ccc(Cl)cc3Cl)n2)c(C#N)c1C | 3% | 6% | 11µM* | 11% | ? | ?
Cc1ccc(CCNC(=O)Cn2ncc3c(=O)oc4ccccc4c32)cc1 | 1% | -2% | / | / | / | 2%
O=C(NC(=S)Nc1ccc(Br)cc1)C1CCC1 | / | -3% | 6.3µM* | 6% | 7.9µM* | -1%
CCCCc1[nH]c(=O)c(C#N)c2c1CSC(C)(C)C2 | -5% | ? | 8% | -23% | 0% | 1%[38.3 µM]
CN1C(=O)C2(C(C#N)=C(N)N(c3cc(Cl)cc(Cl)c3)C3=C2C(=O)CCC3)c2ccccc21 (stereo not drawn) | 0% | 0% | -8% | 12% | 1% | 2%
Cn1cnnc1SC/C(O)=C(\C#N)c1nc2ccccc2[nH]1 | 0% | 1% | -16% | -26% | -6% | 0%
O=[N+]([O-])c1ccc(CNC2CCCc3ccccc32)cc1 (stereo not drawn) | 5% | / | 14% | 63µM* | -5% | 0%
O=C(CSc1nnc(NC(=O)NC2CCCCC2)s1)Nc1ccccc1F | 2% | -1% | / | / | / | 1%
C=C(C)Cn1c(=O)c2c(nc3n2CCN3c2ccc(F)cc2)n(C)c1=O | 3% | -5% | / | / | / | 1%
O=C(COc1ccc2oc3c(c2c1)CCCC3)Nc1ccc(Br)cc1 | 2% | -1% | / | / | / | -2%
COCC(=O)Nc1ccccc1-c1ccccc1 | 0% | 0% | -19% | 16% | -1% | -1%
Cc1[nH]n(-c2ncc(-c3ccccc3)s2)c(=O)c1C(c1ccc(Br)cc1)C(C#N)C#N (stereo not drawn) | ? | 22% | 11µM* | 56µM* | 13µM* | ?
CN(C)CCCN(C(=O)COc1ccc(Cl)cc1)c1nc2cc3c(cc2s1)OCO3 | / | -2% | 11µM* | -10% | ? | -2%
Cc1ccc(Cn2c(=O)c3c(nc4n3CCN4c3cc(C)cc(C)c3)n(C)c2=O)cc1 | 1% | -3% | / | / | / | -1%
N=C1N(c2ccccc2)C(=S)C(=Nc2ccccc2)N1c1ccccc1 | / | -1% | / | / | / | 9%
SMILES | Epigenetic reg | ClpP mod | RORgamma inh | Sfp inh | Gal4-VP16 FLuc | PINK1 expr mod
CCCc1c(O)c2ccccc2n(-c2ccccc2)c1=O | -1% | 5.6µM* | 22% | -1% | -8% | 1%
CC(C)CCNC(=O)C1CCN(C(=O)N2CCOc3ccc(Cl)cc32)CC1 | 0% | 0% | / | / | / | 0%
Cc1ncc2c(c1CNC(=O)CN1CCCC1)CCN(C(=O)c1ccc(F)cc1F)C2 | / | / | / | / | / | -1%
O=C(/C=C/c1ccccc1)NC(NC(=S)Nc1cccc2cccnc12)C(Cl)(Cl)Cl (stereo not drawn) | -1% | / | -6% | 23% | -8% | /
CC(C)(C)NC(=O)CSc1nnc(-c2ccco2)n1Cc1ccco1 | -1% | -3% | -5% | 9% | 7% | ?
Cc1ccccc1NC(=O)Cn1c(=O)n(CCC(=O)N2CCc3ccccc3C2)c(=O)c2ccccc21 | -1% | -21% | / | / | / | 0%
CCOC(=O)c1nnn(CC(=O)N2N=C(c3ccccc3)CC2c2ccccc2)c1C(=O)OCC (stereo not drawn) | -1% | -11% | 13µM* | 3% | -19% | 2%
O=C(N/N=C/c1ccc(Br)s1)c1ccccc1[N+](=O)[O-] | -1% | 1% | 2.5µM* | 5% | 6.3µM* | 0%
NC(N)=N/N=C/c1ccc(OCc2ccccc2)cc1 | -1% | -2% | -32% | -15% | 10µM* | 2%[38.3 µM]
COc1cc(/C=C2\COC/C(=C\c3cc(OC)c(OC)c(OC)c3)C2=O)cc(OC)c1OC | 2% | / | 3.2µM* | ? | 5µM* | 6%
CS(=O)(=O)c1ccc2nc(NC(=O)CCS(=O)(=O)c3ccccc3)sc2c1 | / | / | 18µM* | -3% | ? | -2%
O=C(/C=C/c1ccc2c(c1)OCO2)c1cccnc1 | / | -3% | ? | 2% | -7% | -1%
CCN(Cc1ccccc1)C(=O)Cn1c(=O)n(-c2ccc(Cl)cc2)c(=O)c2c(C)c(C)sc21 | 4% | 1% | / | / | / | 2%
Cc1ccccc1C(=O)NC(=S)Nc1ccc(Oc2ccc(Cl)cc2)cc1 | -1% | 2% | 3.2µM* | -2% | 11µM* | 6%
N=c1c2c(-c3ccccc3)c(-c3ccccc3)oc2ncn1CCN1CCOCC1 | -2% | -22% | -27% | ? | -27% | -3%
O=Nc1c(-c2cccc([N+](=O)[O-])c2)nc2ncccn12 | ? | / | ? | 16µM* | ? | /
COc1cc(NC(=S)Nc2ccccn2)c(OC)cc1Cl | -1% | 0% | 1.3µM* | 1% | 7.1µM* | 7%
CCOc1ccccc1NC(=O)c1nc(S(=O)(=O)Cc2ccccc2)ncc1Cl | / | 0% | 10µM* | -9% | 4.5µM* | -1%
O=[N+]([O-])c1ccc(NNC(=S)Nc2ccccc2)cc1 | -2% | 0% | ? | 3.5µM* | ? | 14µM*
CCN1/C(=C(\O)c2ccccc2)C(=O)c2ccccc2S1(=O)=O | 0% | 1% | 10µM* | 21% | ? | 0%
CC1CCN(C(=O)c2[nH]cnc2C(=O)NC2CCN(C(=O)OC(C)(C)C)CC2)CC1 | / | -1% | / | / | / | 0%
CC(=O)Nc1ccc(NC(=O)Cn2cc3c(n2)CCCCC3)cc1 | 0% | 2% | / | / | / | 0%
Oc1ccc(O)cc1 | 1% | / | 11µM* | ? | ? | /

High-throughput results as filed in PubChem BioAssay.
